Our source for the Potency values is PubChem BioAssay (Tox21).

Several values for one entry are separate records, joined by “and”; a condition that tells them apart may be missing. Identical values can stand only once. Records with an inconclusive call do not appear. A structure can be active in one record and inactive in another. Activity calls are given as the source filed them. Unless noted, calls come from the whole dose curve; as a rule, active = well fitted curve in the direction sought with a large enough effect in the repeat runs; inconclusive = weak or mixed curves; inactive = no such curve, though single readings can be large; an effect the other way counts as inactive or inconclusive.

Experiment [1] addresses Estrogen receptor (Homo sapiens) (UniProt P03372). Briefly: qHTS assay to identify small molecule antagonists of the estrogen receptor alpha (ER-alpha) signaling pathway using the BG1 cell line in the presence of 0.1 nM 17-beta-estradiol (AID 1259244). Note: nearly all actives have a fitted effect of over 50% in size. Note: potency is the fitted concentration of half-maximal effect. A digest of the protocol:
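Antagonist mode: compounds in DMSO are pinned onto VM7Luc4E2 reporter cells, 0.1 nM final 17beta-estradiol is added, and after 22 h at 37C luciferase luminescence is measured with ONE-Glo.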

Experiment [2] can be described thus: qHTS assay to identify small molecule phospholipidosis (PLD) inducers (AID 1259344; active = well fitted curve in the direction sought with a large enough effect; an effect the other way counts as inactive or inconclusive). The gist of the method: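 Image-based: LipidTOX Red pit count/intensity per well and per cell; HepG2, 24 h compound at 37 C, PFA fixation, Hoechst counterstain.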
On the technique in general: qHTS replaces the single test concentration by a dilution series.

Experiment [3] in a line: qHTS assay to identify small molecule HDAC inhibitors (AID 1259364).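 Note: wild-type HCT-116 cells with endogenous class I/II HDAC activity; top concentration of the series differs between compounds; nearly all actives have a fitted effect of over 45% in size.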 The gist of the method:
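Cells (HCT-116, wild type) are seeded at 1,500 per well, incubated overnight, treated with compound in DMSO for 2 hr, then developed with HDAC-Glo I/II reagent for 30 min at room temperature.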

Experiment [4] can be described thus: qHTS assay to identify small molecule HDAC inhibitors - cell viability counter screen (AID 1259365). Note: nearly all actives have a fitted effect of over 50% in size. Note: potency is the fitted concentration of half-maximal effect. The gist of the method: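 Wild-type HCT-116 cells, 1,500/well, cultured overnight, then compound-treated 2 h at 37 C. Viability measured as ATP luminescence with CellTiter-Glo after 30 min at room temperature.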
The nature of experiment [5]: qHTS assay to identify small molecule antagonists of the sonic hedgehog signaling (Shh) pathway - cell viability counter screen (AID 1259367). Note: nearly all actives have a fitted effect of over 55% in size. Note: potency is the fitted concentration of half-maximal effect. The gist of the method: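 Tox21 library chemicals were tested on a Gli1-Luc NIH/3T3 clone (2,000 cells/well) stimulated by conditioned medium; viability was quantified as fluorescence from CellTiter-Fluor reagent added at 23 hr.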

Experiment [6] can be described thus: qHTS assay to identify small molecule agonists of the sonic hedgehog signaling (Shh) pathway (AID 1259368; calls by dose curve;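 note: NIH/3T3-derived 3T3Gli1-Luc cells carrying a stable Gli1-driven firefly luciferase reporter; series mostly up to about 92 µM; nearly all actives have a fitted effect of over 15% in size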). The gist of the method: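 Cells of a mouse NIH/3T3 clone stably expressing luciferase under the Gli1 transcriptional response element are exposed to test chemicals for 24 hr at 37 C. Pathway activation is detected as a rise in luminescence.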
The nature of experiment [7]: qHTS assay to identify small molecule antagonists of the sonic hedgehog signaling (Shh) pathway (AID 1259369; calls by dose curve; note: nearly all actives have a fitted effect of over 45% in size; note: potency is the fitted concentration of half-maximal effect). The gist of the method:
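Cells are plated and held 4hr at 37 C, compounds (DMSO) are pinned in, conditioned medium is added to stimulate the pathway, and after 24hr luciferase reagent is added for 30min before luminescence is read.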

Experiment [8] is described as follows: qHTS assay to identify small molecule agonists of the sonic hedgehog signaling (Shh) pathway - cell viability counter screen (AID 1259366). Note: nearly all actives have a fitted effect of over 50% in size. Note: potency is the fitted concentration of half-maximal effect. The gist of the method: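 NIH/3T3-derived Gli1-Luc reporter cells, 2,000 per well, received compound after 4 h and were treated about 23 h at 37C. Viability measured in the same wells by CellTiter-Fluor fluorescence after 1 h.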

The target of experiment [9] is Estrogen receptor beta (Homo sapiens) (UniProt Q92731). Briefly: qHTS assay to identify small molecule agonists of the estrogen receptor beta (ER-beta) signaling pathway (AID 1259377; active = well fitted activation curve with a large enough effect in the signal ratio in the repeat runs, not every such curve was filed as active; the % refers to the signal ratio). A digest of the protocol:
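ER-beta-UAS-bla HEK293T cells in medium with 2% charcoal-stripped FBS were exposed to compounds for 16 h at 37C. Beta-lactamase reporter activity was read as fluorescence after 2 h with LiveBLAzer B/G FRET substrate at room temperature.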

For experiment [10], the target named is Androgen receptor (Homo sapiens) (UniProt P10275). Nature of the experiment: qHTS assay to identify small molecule antagonists of the androgen receptor (AR) signaling pathway using the MDA cell line in the presence of 0.5 nM R1881 (AID 1259243). Note: nearly all actives have a fitted effect of over 50% in size. Note: potency is the fitted concentration of half-maximal effect. The gist of the method:
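Stably transfected MDA-kb2 cells express luciferase from an MMTV promoter bearing both AR and GR response elements. Compounds plus 0.5 nM R1881 (final) were incubated 16 hr at 37C without CO2, then luminescence measured.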

Sequence of Estrogen receptor (Homo sapiens) (P03372 whole entry, looked up): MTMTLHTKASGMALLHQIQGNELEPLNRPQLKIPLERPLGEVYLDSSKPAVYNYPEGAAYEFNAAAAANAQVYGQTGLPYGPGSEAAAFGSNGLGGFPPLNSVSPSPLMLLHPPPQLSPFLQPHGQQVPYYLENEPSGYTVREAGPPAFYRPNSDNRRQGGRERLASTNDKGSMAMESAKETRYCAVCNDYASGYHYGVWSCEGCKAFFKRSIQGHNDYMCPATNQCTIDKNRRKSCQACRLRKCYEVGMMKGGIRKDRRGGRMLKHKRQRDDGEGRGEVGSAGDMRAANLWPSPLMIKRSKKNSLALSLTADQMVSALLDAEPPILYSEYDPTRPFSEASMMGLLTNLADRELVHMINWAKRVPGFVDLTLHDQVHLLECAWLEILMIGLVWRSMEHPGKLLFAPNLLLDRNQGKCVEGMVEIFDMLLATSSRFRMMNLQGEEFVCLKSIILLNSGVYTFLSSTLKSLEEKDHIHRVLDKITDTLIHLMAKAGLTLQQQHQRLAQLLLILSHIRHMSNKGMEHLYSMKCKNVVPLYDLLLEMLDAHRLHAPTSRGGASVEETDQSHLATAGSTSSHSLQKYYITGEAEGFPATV
Sequence of Estrogen receptor beta (Homo sapiens) (Q92731 whole entry, looked up): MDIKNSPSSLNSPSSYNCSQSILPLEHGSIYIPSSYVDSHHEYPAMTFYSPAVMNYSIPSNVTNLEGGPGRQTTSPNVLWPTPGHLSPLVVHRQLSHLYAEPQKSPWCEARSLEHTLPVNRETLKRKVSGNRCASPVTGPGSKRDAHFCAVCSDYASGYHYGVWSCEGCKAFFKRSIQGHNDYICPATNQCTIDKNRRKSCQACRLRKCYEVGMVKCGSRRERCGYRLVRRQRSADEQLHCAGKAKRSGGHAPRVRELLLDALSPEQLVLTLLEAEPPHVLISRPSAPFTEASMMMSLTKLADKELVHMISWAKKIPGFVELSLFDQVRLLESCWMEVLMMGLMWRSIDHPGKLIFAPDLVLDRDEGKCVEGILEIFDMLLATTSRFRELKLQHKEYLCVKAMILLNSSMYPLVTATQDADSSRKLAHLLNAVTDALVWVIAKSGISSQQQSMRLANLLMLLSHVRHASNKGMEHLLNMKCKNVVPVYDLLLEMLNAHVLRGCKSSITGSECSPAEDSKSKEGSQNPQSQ
Sequence of Androgen receptor (Homo sapiens) (P10275 whole entry, looked up): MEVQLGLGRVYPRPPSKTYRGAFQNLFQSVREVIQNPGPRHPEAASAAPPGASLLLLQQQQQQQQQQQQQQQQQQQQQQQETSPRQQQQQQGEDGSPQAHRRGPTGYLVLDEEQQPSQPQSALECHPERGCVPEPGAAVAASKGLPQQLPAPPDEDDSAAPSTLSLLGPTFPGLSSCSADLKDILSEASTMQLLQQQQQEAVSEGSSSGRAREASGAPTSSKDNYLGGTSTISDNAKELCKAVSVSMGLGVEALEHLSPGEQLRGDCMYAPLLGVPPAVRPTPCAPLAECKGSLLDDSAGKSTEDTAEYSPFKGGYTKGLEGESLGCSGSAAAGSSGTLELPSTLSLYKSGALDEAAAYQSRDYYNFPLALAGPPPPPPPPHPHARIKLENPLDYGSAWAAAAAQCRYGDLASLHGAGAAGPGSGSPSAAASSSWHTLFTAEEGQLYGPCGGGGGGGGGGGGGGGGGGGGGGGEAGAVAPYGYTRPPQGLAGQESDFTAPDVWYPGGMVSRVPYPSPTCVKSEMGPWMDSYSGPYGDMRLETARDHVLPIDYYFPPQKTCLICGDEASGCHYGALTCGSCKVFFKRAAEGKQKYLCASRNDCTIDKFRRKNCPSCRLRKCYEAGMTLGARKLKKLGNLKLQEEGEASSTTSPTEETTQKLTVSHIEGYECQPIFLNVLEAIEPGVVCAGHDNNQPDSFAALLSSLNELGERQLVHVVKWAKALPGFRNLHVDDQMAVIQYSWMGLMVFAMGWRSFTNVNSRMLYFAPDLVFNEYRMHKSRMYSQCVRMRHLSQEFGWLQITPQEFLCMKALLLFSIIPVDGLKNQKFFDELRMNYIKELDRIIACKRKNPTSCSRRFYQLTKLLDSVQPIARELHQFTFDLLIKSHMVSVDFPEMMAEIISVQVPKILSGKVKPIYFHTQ

For `S=P(N1CC1)(N1CC1)N1CC1`, the Potency result in [1], in experiment [2], in [3], in experiment [4] and in experiment [6] was “inactive” in each case. The Potency in experiment [5] is 57.4 µM (active); in [7] it was 22.9 µM (active).
On to `Cc1cc2c(C(C)C)c(O)c(O)c(C=O)c2c(O)c1-c1c(C)cc2c(C(C)C)c(O)c(O)c(C=O)c2c1O`, for which the Potency entry in experiment [1], in experiment [2], in experiment [3], in [4] and in experiment [6] was “inactive” throughout.
As for `CC(C)c1ccccc1N`, the Potency entry in experiment [1], in [3], in experiment [4], in experiment [8], in experiment [5] and in experiment [6] was “inactive” in each case. For the same molecule, in experiment [7], the Potency result is “inactive”.
As for `CC(COC(=O)c1ccccc1)OC(=O)c1ccccc1` (stereo not given), the Potency entry in experiment [1], in [3], in [4], in [8], in experiment [5] and in [6] was “inactive” each time.
On to `CC(=O)Oc1ccc(C2(c3ccc(OC(C)=O)cc3)Oc3ccccc3NC2=O)cc1`, for which the Potency entry in experiment [1], in experiment [2], in experiment [3], in experiment [4], in experiment [8] and in experiment [6] was “inactive” each time. The Potency entry in experiment [9] is “inactive”. Besides, in [7], the Potency is 8.41 µM (active).
Regarding `C(=C/c1ccccc1)/c1ccccc1`, the Potency result in [1], in [3], in [4], in experiment [8], in experiment [5] and in experiment [6] was “inactive” throughout. The Potency entry in experiment [7] is “inactive”.
Consider `CN(C)CCOC(c1ccccc1)c1ccccc1` (tested in a mixture with another compound), for which the Potency entry in experiment [10], in experiment [3], in [4], in [6] and in experiment [9] was “inactive” throughout. The values for the Potency in experiment [5] and in experiment [7] were 61.6 µM (active) and 24.5 µM (active), respectively.
As for `CCC(C)C(=O)OC` (stereo not given), the Potency result in experiment [1], in [3], in experiment [4], in [8], in [5] and in [6] was “inactive” in each case. In addition, in [7], the Potency entry was “inactive”.
Turning to `CCOC(/C=C(\C)CCC=C(C)C)OCC`, the Potency entry in experiment [1], in [3], in experiment [4], in [8], in [5] and in [6] was “inactive” in each case.
On to `CCN(CC)CCNc1ccc(CO)c2sc3ccccc3c(=O)c12`, for which the Potency entry in experiment [1], in experiment [2], in experiment [3], in experiment [4] and in experiment [6] was “inactive” throughout. For the same molecule, in experiment [7], the Potency was 13.3 µM (active).
For `CCCCCCCCCCCCCCCC`, the Potency entry in experiment [1], in [3], in experiment [4], in experiment [8], in experiment [5] and in [6] was “inactive” each time. For the same molecule, the Potency entry in experiment [7] was “inactive”.
As to `CCCC(CC)CCCCCCCN` (stereo not given), the Potency result in experiment [1], in experiment [3], in experiment [4], in experiment [8], in [5] and in experiment [6] was “inactive” throughout.
As for `CCO[Si](CCCSSSSCCC[Si](OCC)(OCC)OCC)(OCC)OCC`, the Potency result in [1], in experiment [3], in [4], in experiment [8], in experiment [5] and in experiment [6] was “inactive” throughout. Further, in [7], the Potency entry was “inactive”.
On to `CNC(=S)NN`, for which the Potency was 48.6 µM (active) in experiment [1], 30.6 µM (active) in [8], 17.2 µM (active) in experiment [5] and 3.44 µM (active) in [7]. Also, the Potency entry in [3], in experiment [4] and in [6] was “inactive” throughout.
Take `C[C@@]12C(=O)OC(=O)[C@]1(C)C1CCC2O1`: the Potency in experiment [1] is 6.68 µM (active); in experiment [8] it was 1.5 µM (active); in experiment [5], 3.76 µM (active); in experiment [7], 1.68 µM (active). In addition, the Potency entry in experiment [2], in experiment [3] and in experiment [6] was “inactive” each time.
Take `CNC(=O)c1cc(Oc2ccc(NC(=O)Nc3ccc(Cl)c(C(F)(F)F)c3)cc2)ccn1`: the Potency in experiment [1] and in experiment [7] was 26.6 µM (active) each time. The Potency entry in experiment [2], in experiment [3], in experiment [4] and in [6] was “inactive” in each case.
In the case of `CSc1ccc2c(c1)N(CCC1CCCCN1C)c1ccccc1S2` (stereo not given), the Potency in experiment [1] is 54.3 µM (active) and inactive; in experiment [8], 15.3 µM (active) and 29.8 µM (active); in experiment [5] it was 21.6 µM (active) and 29.8 µM (active); in experiment [7], 5.43 µM (active) and 11.9 µM (active). Further, the Potency entry in [2], in [3], in experiment [4] and in [6] was “inactive” throughout.
`O[C@@H](c1cc(C(F)(F)F)nc2c(C(F)(F)F)cccc12)[C@H]1CCCCN1`: the Potency entry in [1], in [2], in [3], in experiment [4], in experiment [6] and in experiment [9] was “inactive” throughout. Also, the figures for the Potency in experiment [8], in [5] and in [7] were 29.8 µM (active), 29.8 µM (active) and 23.7 µM (active), respectively.
In the case of `O=C(Nc1ccc(Cl)cc1)Nc1ccc(Cl)c(C(F)(F)F)c1`, the Potency was 9.44 µM (active) in experiment [1] and 7.5 µM (active) in [7]. Moreover, the Potency result in [2], in experiment [3], in [4], in experiment [8], in experiment [6] and in experiment [9] was “inactive” each time.
`CCCCCCCCCCCCCC[n+]1ccccc1`: the Potency in experiment [1] was 2.17 µM (active); in [8] it was 61.1 µM (active); in experiment [5], 61.1 µM (active); in experiment [7], 0.0049 µM (active). The Potency result in experiment [3], in [4] and in experiment [6] was “inactive” in each case.
As to `CCCOc1sc(C(=O)N2CCC(c3cc(CN)ccc3F)CC2)c(C)c1Br`, the Potency in experiment [10] was 39.7 µM (active); in experiment [4], 62.8 µM (active); in experiment [8], 22.3 µM (active); in [5] it was 25 µM (active). In addition, the Potency result in experiment [6] and in experiment [7] was “inactive” in each case.
Consider `CC(C)N=C(N)/N=C(\N)Nc1ccc(Cl)cc1`, for which the Potency entry in [1], in [2], in [3], in [4], in [5] and in [6] was “inactive” throughout. Also, the Potency result in [9] was “inactive”.
As for `CCCCCCCCCCCCCCNCCO`, the Potency result in experiment [1], in experiment [2], in experiment [3], in experiment [4], in experiment [8] and in [5] was “inactive” in each case. The Potency result in experiment [6] and in experiment [7] was “inactive” each time.
As for `C1CC(COCC2CO2)CCC1COCC1CO1` (stereo not given), the Potency entry in experiment [1], in experiment [3], in experiment [4], in experiment [5], in [6] and in experiment [7] was “inactive” each time.
In the case of `CN(C)CCN1CCOCC1`, the Potency result in experiment [1], in experiment [3], in experiment [4], in experiment [8], in experiment [5] and in experiment [6] was “inactive” in each case. For the same molecule, the Potency result in experiment [7] and in [9] was “inactive” in each case.
Regarding `CC(C)=C1CC[C@@H](C)CC1=O`, the Potency entry in experiment [1], in experiment [3], in [4], in [8], in experiment [5] and in [6] was “inactive” in each case. The Potency entry in experiment [7] and in [9] was “inactive” in each case.
For `CCCCCCCCCCCCCOP(=O)(O)O`, the Potency result in experiment [1], in experiment [3], in [4], in experiment [8], in experiment [5] and in experiment [6] was “inactive” throughout. Moreover, the Potency entry in [7] and in [9] was “inactive” in each case.
For `CN(C)CCCN1c2ccccc2Sc2ccc(C(F)(F)F)cc21`, the Potency result in experiment [1], in experiment [3], in [4], in experiment [8] and in experiment [6] was “inactive” throughout. Besides, the Potency in experiment [7] was 29.8 µM (active).
